Screening results deposited in PubChem BioAssay by National Center for Advancing Translational Sciences (NCATS).
Pf Dd2 growth: inhibitors of Plasmodium falciparum Dd2 growth | P. falciparum Dd2 growth, SYBR Green, 72 h | Potency, µM (titrated, usually from 28.9 µM), hits mostly inhibitors | 120,000 compounds, 4.3% hits | AID 1347417; active = well fitted inhibition curve with a large enough effect; also: nearly all actives have a fitted effect of over 65% in size
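Infected erythrocytes (Dd2, 0.3% parasitemia, 2.5% hematocrit final) are added to compound in RPMI-1640/Albumax II medium, grown 72 h at 37C in low oxygen, then lysed with saponin/Triton-X containing SYBR Green and read by fluorescence.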
Large screens that a line does not name were inactive. This excerpt belongs to a sample that is enriched for hits.

O=C(c1ccon1)N(CC1CCN(Cc2ccccc2F)CC1)CC1CCCO1 (stereo not drawn)	none
COC(=O)c1cccc(NC(=S)N[C@@H]2C=C[C@@H](c3c(C)nn(-c4ccc(F)cc4)c3C)C2)c1	none
CC(=O)Nc1nonc1-c1nnc(SCc2ccc(C)cc2)n1C	none
Cc1ccc(C(=O)N2CCc3sc(C(=O)NCc4ccc(F)cc4F)cc3C2)cc1	none
C=C[C@H]1CN2CC[C@H]1C[C@@H]2CNS(=O)(=O)c1cccs1	none
Cc1ccc(C(=O)N2CCc3cc(CNS(=O)(=O)c4cccs4)ccc32)cc1	Pf Dd2 growth 8.9µM
COC(=O)c1sccc1S(=O)(=O)N(CC(=O)Nc1ccccc1F)c1ccccc1	none
COc1ccc(C(=O)N2CCOCC3(CN(Cc4ccccc4)C3)C2)cc1	none
COCCCn1c(C)cc(C(=O)N2CCCC(c3[nH]ccc3C(N)=O)C2)c1C (stereo not drawn)	none
CCc1cccc(NC(=O)CCC2CCN(C(=O)c3ccccc3)CC2)c1	none
O=C(COc1ccccc1)N(Cc1cccnc1)c1nc2c(F)cc(F)cc2s1	none
C=CCN(C)C(=O)C[C@@H]1c2nc(NC(=O)c3ccco3)sc2C[C@@H]2[C@](C)(CO)[C@H](O)CC[C@]21C	none
CCOc1cc(=O)n2c(c1C(=O)Nc1ccc(C(F)(F)F)cc1)CCCC2	none
O=C1Nc2ccccc2CC12CCCN(CC1CCCCC1)C2 (stereo not drawn)	none
Cc1cccc(Nc2nc3c(S(=O)(=O)c4ccc(Br)cc4)nnn3c3ccsc23)c1C	none
COc1cncc(Nc2ncc(-c3cccnc3)c3c2OCC3)c1	none
O=C(c1cccs1)N1CCN(c2cc(C(F)(F)F)ncn2)CC1	none
Cc1ccc(C)c(N2CCN(C(=O)C3CCN(Cc4nc(-c5cccc(Cl)c5)oc4C)CC3)CC2)c1	none
O=C(c1cccs1)N1CCC(Oc2cccc(F)c2)C1 (stereo not drawn)	none
O=C(NCCc1ccccc1)C1COc2ccccc2C1 (stereo not drawn)	none
CC(C)(C)c1ccc(C(=O)Nc2sc3c(c2C#N)CCC(C(C)(C)C)C3)cc1 (stereo not drawn)	none
CCOC(=O)c1c(C)sc(-c2c(-c3cc(C)ccc3C)[nH]c3c2c(=O)n(C)c(=O)n3C)c1O	Pf Dd2 growth 10µM
COc1ccc(NC(=O)Nc2cccn3nc(C(C)C)nc23)cc1	none
O=C(NCc1ccc2c(c1)CCN2C(=O)c1ccc(F)cc1)c1ccc(Br)o1	Pf Dd2 growth 11µM
CCCCNC(=O)CC(c1cccc(OC)c1)c1c[nH]c2ccccc12 (stereo not drawn)	none
CC1(C)[C@H](Cc2cc(CCO)on2)C[C@@H]1NC1CCOCC1	none
COc1ccc(-c2cn3c(n2)sc2cc(C(=O)NCc4cccc(F)c4)ccc23)cc1	none
O=C(CC[C@H]1NC(=O)c2ccccc2NC1=O)NCCc1nnc2ccccn12	none
CC(=O)Nc1ccc(-c2nnc3n(CC(C)C)c(=O)c4ccccc4n23)cc1	none
O=C(c1ccc2cc[nH]c2c1)N1CCC2(CCCCO2)CC1	none
O=C(OCC1CCCO1)c1ccc2c(c1)N(Cc1cccc(F)c1)C(=O)c1ccccc1S2(=O)=O (stereo not drawn)	none
CC(C)Oc1ccc(C(=O)N(Cc2ccc(N(C)C)cc2)C2CCS(=O)(=O)C2)cc1 (stereo not drawn)	none
CCn1nc(C)c(CCN(C)C(=O)Nc2cc(Cl)ccc2C)c1C	none
COc1ccccc1OCCCn1c(C2CC(=O)N(c3ccccc3Cl)C2)nc2ccccc21 (stereo not drawn)	none
Cc1cc(C)n(-c2nc3ccccc3nc2Nc2ccc(C(C)C)cc2)n1	none
COCc1cn([C@H]2CO[C@H]3[C@@H]2OC[C@H]3OC(=O)Nc2ccc(C(C)(C)C)cc2)nn1	none
Cc1cc(S(=O)(=O)N2CCC(n3cnnc3C3CC3)CC2)ccc1Cl	none
CC(C)C(=O)Nc1ccc(C2(C(=O)NCc3ccccn3)CCC2)cc1	none
Cc1ccc(CN2CCN(C3CCN(Cc4ccccn4)CC3)CC2CCO)o1 (stereo not drawn)	none
O=C(NCCCN1CCCC1=O)C1CN(S(=O)(=O)c2ccccc2)CC12CCCCC2 (stereo not drawn)	none
C[C@H]1[C@@H]2[C@@H](O)C([C@H](C)C(=O)NCc3ccccc3)CC[C@@]2(C)CC[C@@H]1NC(=O)c1ccc(C#N)cc1 (stereo partly drawn)	none
O=C(CC1CCCN(c2cnn(CC3CC3)c(=O)c2)C1)NCc1ccc(Cl)cc1 (stereo not drawn)	none
Cc1ccc(Cn2cc(-c3ccncc3)cc2C(=O)N2CCN(C)CC2)cc1	Pf Dd2 growth 6.3µM
CCOC(=O)c1c(C)oc2nc(C)nc(NCCCN3CCN(c4ccc(F)cc4)CC3)c12	Pf Dd2 growth 11µM
CCOc1ccc(CN2C(=O)c3ccccc3Sc3ccc(C(=O)NC4CCC(C)CC4)cc32)cc1 (stereo not drawn)	Pf Dd2 growth 11.2µM
CN(C)C(=O)c1cc(C(C)(C)C)nc2c1cnn2C	none
Cc1ccc(O[C@H]2CCOC[C@H]2NC(=O)CCc2ccc(F)cc2)cn1	none
CCCc1nc2sc3c(N4CCCCC4)ncnc3c2c2c1CCCC2	none
Cc1noc(-c2cn(C3CCN(C(=O)c4ccc(Cl)cc4)C3)nn2)n1 (stereo not drawn)	none
COc1cccc(OCc2nc3c(n2Cc2ccccc2)C(=O)N(CCOc2ccccc2)CCN3)c1	none
COc1ccccc1CNC(=O)c1noc(-c2ccc(C)cc2)n1	none
O=C(CC1=C2CCCCC2N(Cc2ccc(F)cc2)C1=O)NC1CCS(=O)(=O)C1 (stereo not drawn)	none
Cc1c(C(=O)N2CCCCCC2)c(S(=O)(=O)N(Cc2ccccc2)C(C)(C)C)c(C)n1C	Pf Dd2 growth 13µM
O=C1CC(c2ccccc2)N(C(=O)CNS(=O)(=O)c2cccnc2)CCCCCCN1 (stereo not drawn)	none
O=C(Nc1ccc2c(N3CCCC3)ncnc2c1)c1cccc(F)c1	Pf Dd2 growth 2µM
CNC(=O)C1CCC(Cn2c(=O)c3sccc3n(CC(=O)N3CCCCC3C)c2=O)CC1 (stereo not drawn)	none
Cc1cc(C(=O)N2CCc3nn(Cc4ccccc4)c(=O)n3CC2)nn1C	none
CCC(C(=O)NCCC(C)C)N(C(=O)Cn1nnc(-c2ccc(C)cc2)n1)c1cccc(O)c1 (stereo not drawn)	none
O=C(C1CCCCC1)N1CCC(OC2CCN(Cc3ccccc3)CC2)CC1	none
COCC(=O)NC1CCC12CCN(C(=O)COc1ccccc1)CC2 (stereo not drawn)	none
Cc1ccc(-n2c(/C=C/c3cccs3)nc3ccccc3c2=O)cc1C	Pf Dd2 growth 8.9µM
COc1ccc(CN2CCC3(C2)C(=O)N(Cc2ccccc2)c2ccccc23)cc1 (stereo not drawn)	none
CCCn1cc(-c2ccncc2)cc1C(=O)NC(C)c1ccc(OC)cc1 (stereo not drawn)	Pf Dd2 growth 7.9µM
O=C(NCCc1ccc(Cl)cc1)C1CCc2nnc(-c3ccc(Cl)nc3)n21 (stereo not drawn)	Pf Dd2 growth 4µM
Cn1cc(C(=O)NCCc2noc(-c3ccncc3)n2)cn1	none
Cn1nc2n(c1=O)CCC(NC(=O)CN1CCCC1=O)CC2 (stereo not drawn)	none
CCOc1ccccc1NC(=O)CSc1nc2cc(OC)c(OC)cc2c2nc(CCn3c(C)nc4ccccc43)nn12	Pf Dd2 growth 3.2µM
Cc1ccc(C2C=C(c3ccccc3)Nc3nc(NS(C)(=O)=O)nn32)cc1 (stereo not drawn)	none
COc1ccc(Cn2c(CO)cnc2SCc2cccc(C)c2)cc1	none
O=C1NCCCCCCN(S(=O)(=O)c2ccccc2)[C@H]2CCCC[C@@H]12	none
COc1ccccc1CN1CC[C@@H]2OCC(=O)N(Cc3c[nH]c4ccccc34)[C@H]2CC1	Pf Dd2 growth 4.5µM
Cc1ccc(CN2CC[C@@](C)(O)[C@H](N3CCCC3)C2)o1	none
Cc1cccc(NC(=O)Cn2c(N(C)Cc3ccccc3)nc(C)cc2=O)c1	Pf Dd2 growth 5µM
COc1ccc(-c2ccc3c(c2)C(=O)N2CC[C@H](NC(=O)C4CCCC4)[C@H]2C(=O)N3)c(OC)c1	none
CN1C[C@@H](NC(=O)c2cncnc2)C[C@H]1c1nc(-c2cnccn2)no1	none
COc1ccc(C(=O)N2CCC3(CC2)COc2ccccc2[S+](=O)([O-])N3)cc1	none
